The source made the active and inactive calls.
How the values were obtained:
[1] = A549 cell viability effects, profiling panel, calcein-AM fluorescence, 48 h, basal (AID 1162); details: higher = more signal
[2] = adipocyte viability effects, profiling panel, cell-based, 3T3-L1 adipocytes, calcein-AM fluorescence, 48 h, basal (AID 1163); details: 3T3-L1 adipocytes viability, higher = more signal
[3] = HepG2 cell viability effects, profiling panel, calcein-AM fluorescence, 48 h, basal (AID 1164); details: higher = more signal
[4] = MM1S cell viability effects, profiling panel, calcein-AM fluorescence, 48 h, basal (AID 1165); details: higher = more signal;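 note: viability of MM1S multiple myeloma cells under basal unstimulated conditions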
[5] = basal RPMI8226 viability, no added stimulus, profiling panel, cell-based, calcein-AM fluorescence, 48 h, PK04 Diversity Set (AID 1166); details: RPMI8226 myeloma viability, higher = more signal;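 note: cells grown under basal conditions without added stimulus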
[6] = basal HepG2 mitochondrial membrane potential changes, profiling panel, cell-based, JC-1 fluorescence, 24 h, 100 nL compound (AID 1167); details: higher = more signal
[7] = basal 3T3-L1 adipocyte mitochondrial potential changes, profiling panel, cell-based, JC-1 fluorescence, 3T3-L1 adipocytes, 24 h, 100 nL compound (AID 1168); details: JC-1 mitochondrial fluorescence, higher = more signal, called active from +8 up or from −8 down
[8] = basal RPMI8226 mitochondrial membrane potential changes, profiling panel, cell-based, JC-1 fluorescence, 24 h, 100 nL compound (AID 1169); details: RPMI8226 myeloma, JC-1 mitochondrial potential fluorescence, higher = more signal
[9] = basal MM1S mitochondrial membrane potential changes, profiling panel, cell-based, JC-1 fluorescence, 24 h, 100 nL compound (AID 1170); details: higher = more signal
[10] = A549 lung cancer cell viability effects, profiling panel, resazurin fluorescence, 24 h, PK04 Diversity Set (AID 1171); details: higher = more signal, called active from +8 up or from −8 down
Note: test concentration not given here.

SMILES	z-score [1]	z-score [2]	z-score [3]	z-score [4]	z-score [5]	z-score [6]	z-score [7]	z-score [8]	z-score [9]	z-score [10]
CC(=O)NCCCC[C@@H]1NC(=O)[C@H]2C[C@@H](C(=O)NCCCCCCN(C)C)[C@@H](c3ccc(O)cc3)N2C1=O	-0.345	1.03	-1.23	-0.327	-0.551	-0.755	0.154 (inactive)	0.669	0.116	-1.27 (inactive)
Cc1ccc(S[C@]2(C(=O)NC(C)C)CC(=O)N(Cc3cc(C(F)(F)F)cc(C(F)(F)F)c3)[C@@H]2c2ccc(CO)cc2I)cc1	0.813	-0.477	0.678	-1.66	-2.24	0.517	0.667 (inactive)	-0.455	-1.79	-0.101 (inactive)
O=C/C=C/c1ccccc1Cl	1.23	0.556	1.03	-0.882	0.895	1.74	0.603 (inactive)	0.562	1.09	0.807 (inactive)
C=CCC(OC(C)=O)[C@@H]1[C@@H](N(Cc2cc3ccccc3o2)C(=O)Cc2ccc(F)cc2)c2cc(OCCCO)ccc2N1C(=O)c1ccc(-c2ccccc2)cc1 (stereo not given in full)	1.79	0.0893	1.01	0.661	0.708	2.84	0.756 (inactive)	0.602	0.0416	1.18 (inactive)
CC(C)N1CC=CC23O[C@@H]4/C=C\CCCOC(=O)C4[C@H]2C(=O)N(CCO)[C@@H]3C1=O (stereo not given in full)	1.63	0.472	0.499	1.37	0.629	1.42	2.1 (inactive)	-0.442	0.776	1.39 (inactive)
CC(C)[Si](OCCCNS(=O)(=O)c1ccc(Br)cc1)(C(C)C)C(C)C	0.0609	0.279	-2.5	-3.23	-4.09	-3.5	2.29 (inactive)	-0.218	0.727	-0.116 (inactive)
CCOC(=O)C1=CCC(c2cccc3ccccc23)N(S(=O)(=O)c2ccc(C)cc2)C1 (stereo not given)	-0.989	-1	-0.106	-0.0257	0.291	1.98	-0.759 (inactive)	-0.498	-1.64	-0.658 (inactive)
COC(=O)[C@H]1[C@@H]2COc3ccccc3[C@H]2N[C@H]1C(=O)OC	0.0306	0.0308	0.648	-1.29	-0.347	0.321	-0.819 (inactive)	0.195	-0.975	-0.124 (inactive)
CO[C@H]1COC(=O)[C@H](CCSC)NC(=O)CC=C[C@@H](C)COC(=O)[C@@H](OCc2ccccc2)C=C[C@@H]1C	0.349	0.507	0.0042	0.199	-0.358	0.842	1.23 (inactive)	0.365	1.34	0.613 (inactive)
COCC(=C=CC[C@H](O)c1ccc(OCCO)cc1)C[C@H](O)c1ccccn1	0.905	-0.518	0.0126	0.682	0.237	1.79	1.09 (inactive)	-0.145	-0.116	1.02 (inactive)
O=C1c2ccccc2[C@](Cc2ccccc2I)(C(=O)NCC(F)(F)F)[C@H](c2ccc(CO)cc2)N1Cc1ccccc1C(F)(F)F	0.187	1.31	-0.529	-2.72	-2.27	0.535	-0.225 (inactive)	-0.248	0.415	1.32 (inactive)
[N-]=[N+]=NCc1ccccc1C[C@]1(C(N)=O)N=C(c2ccc(OCCCO)cc2)O[C@H]1c1ccccc1CN=[N+]=[N-]	-0.633	1.76	-1.35	-2.19	-3.71	1.89	0.575 (inactive)	-0.937	-0.621	-1.97 (inactive)
CO[C@H]1COC(=O)[C@@H](Cc2ccccc2)NC(=O)[C@@H](C)COC(=O)CC=C[C@@H]1C	0.899	0.172	0.662	0.221	0.373	0.606	0.0117 (inactive)	0.175	0.662	1.2 (inactive)
C[C@H]1C2[C@H](Cc3ccccc3)NC(=O)[C@]23C(=O)N[C@H](Cc2ccccc2)C(=O)N[C@@H](Cc2ccccc2)C(=O)NC/C=C\C/C=C/C3[C@@H]2O[C@]12C (stereo not given in full)	0.373	0.353	0.0599	-0.442	-1.35	1.24	0.4 (inactive)	-0.52	0.29	0.276 (inactive)
COCCOC(=O)N1C(=O)[C@@]2(c3cc(C#CCCO)ccc31)[C@H](c1ccc(OCCO)cc1)N1[C@H](c3ccccc3)[C@H](c3ccccc3)OC(=O)[C@H]1[C@@H]2C(=O)NC[C@H](O)c1ccccc1	0.0831	1.33	-0.796	0.0067	-1.06	-0.0377	0.357 (inactive)	0.0686	-0.709	0.703 (inactive)
Cc1ccc(S[C@]2(C(=O)NC3CC3)CC(=O)N(Cc3cc(C(F)(F)F)cc(C(F)(F)F)c3)[C@@H]2c2ccc(CO)cc2)cc1	0.902	1.69	0.445	0.239	0.16	0.259	-0.472 (inactive)	-0.718	-0.792	0.968 (inactive)
CCOC(=O)C[C@H]1[C@H](OC(=O)c2ccccc2-c2ccccc2)[C@@H](NC(=O)C2CCCCC2)c2cc(OCCCO)ccc2N1C(=O)c1ccccc1	-0.675	1.22	-0.294	-0.402	-1.33	3.59	0.75 (inactive)	-0.545	0.109	-0.0403 (inactive)
CC[C@H]1C2=C3C(CC[C@H]4C(OC)OC[C@](C)([C@@H]34)N(C(=O)OC(C)(C)C)C2)C(CO)C1CO (stereo not given in full)	-0.499	0.561	0.656	1	0.586	-0.528	0.0846 (inactive)	-0.38	-1.26	-1.28 (inactive)
CCN1C(C)=C(C(=O)OC)[C@@H](c2ccccc2)N2C(=O)[C@@]3(C(=O)OC)O[C@@]12[C@@H]1C(=O)N(c2ccccc2)C(=O)[C@@H]13	0.0365	1.67	-0.805	0.871	-0.892	0.564	1.17 (inactive)	1.22	0.0907	0.677 (inactive)
CC(C)CNC(=O)[C@@]1(C)c2ccccc2C(=O)N(Cc2ccc(OC(F)(F)F)cc2)[C@H]1c1ccc(CO)cc1	1.69	1.68	0.65	-0.249	-0.358	3.03	-0.481 (inactive)	0.862	1.38	1.32 (inactive)
O=C(CS)NCCCCCCNC(=O)[C@@H]1C[C@@H]2C(=O)N[C@@H](Cc3ccccc3)C(=O)N2[C@@H]1c1ccc(O)cc1	-0.401	0.861	-0.963	-0.0227	0.612	-1.67	-0.654 (inactive)	-0.208	-0.716	-0.226 (inactive)
C=C(CCCC)/C(=C/C[C@@H](OC(=O)c1ccncc1)c1cccc(OCCO)c1)c1cc(C(=O)OC)ccc1OC	1.25	-0.209	0.872	-2.25	-2.99	2.91	0.244 (inactive)	0.0948	-0.132	0.767 (inactive)
NC(=O)NCC#Cc1ccc2c(c1)[C@]1(C(=O)N2)[C@H](C(=O)N2CCCCCCC2)[C@H]2C(=O)O[C@H](c3ccccc3)[C@H](c3ccccc3)N2[C@@H]1c1ccccc1OCCO	-0.21	1.36	-0.0395	-2.48	-0.583	-1.25	1.03 (inactive)	-0.56	-0.693	1.28 (inactive)
[N-]=[N+]=Nc1ccccc1C[C@@]1(C(=O)N2CCOCC2)N=C(c2ccc(OCCCO)cc2)O[C@@H]1c1ccccc1N=[N+]=[N-]	-0.71	0.271	-1.19	-3.45	-4.53	0.925	1.98 (inactive)	-1.23	-1.54	-1.32 (inactive)
O=[N+]([O-])c1ccc(C[n+]2ccc3ccc(O)cc3c2)o1	1.21	0.233	-0.489	0.216	0.705	-1.43	-0.157 (inactive)	-0.158	0.648	-1.02 (inactive)
Cc1ccccc1C(O)C1C=CC2C(=O)N(c3ccccc3)C(=O)C2N1Nc1ccc(C#N)cc1 (stereo not given)	0.916	-0.175	2.03	-0.113	0.0872	0.258	-1.55 (inactive)	-0.472	0.99	0.682 (inactive)
[N-]=[N+]=NCc1ccccc1C[C@@]1(C(=O)O)N=C(c2ccc(OCCCO)cc2)O[C@@H]1c1ccccc1N=[N+]=[N-]	0.593	0.0001	0.435	-1.52	-2.27	-1.58	0.428 (inactive)	-0.898	-1.31	-1.32 (inactive)
COCCCNC(=O)[C@@]1(Sc2ccc(C)cc2)CC(=O)N(Cc2cc(C(F)(F)F)cc(C(F)(F)F)c2)[C@@H]1c1ccc(CO)cc1I	0.697	1.34	-0.632	-2.24	-2.34	0.0901	0.135 (inactive)	-0.00613	-0.315	0.555 (inactive)
C[C@@H]1NC(=O)[C@H](Cc2ccccc2)NC(=O)[C@@]23C(=O)N[C@@H](Cc4ccccc4)C2[C@H](C)[C@@]2(C)O[C@H]2C3/C=C/C/C=C\CNC1=O (stereo not given in full)	-0.0598	0.523	-0.706	0.0254	-1.65	-0.971	-0.206 (inactive)	0.814	0.546	-0.207 (inactive)

Reference: PubChem BioAssay
